In PubChem BioAssay (EPA / NIEHS):
Active and inactive are the calls of the source. How the source made its calls: active means hit-call score of the fitted dose curve at least 0.9, where 1 is the maximum; inactive means score below 0.9.

How the values were obtained:
[1] = read-out: Interleukin-8 (IL8), CXCL8 (gene 3576); assay: BSK_CASM3C_IL8: BioMAP Diversity Plus: CASM3C Assay for Interleukin-8 (IL8) Biomarker Activity (AID 2283042); conditions: primary human coronary artery smooth muscle cells; actives raise or lower the signal;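 further: IL-8 protein level quantified by ELISA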
[2] = read-out: Human Leukocyte Antigen - DR isotype (HLADR), HLA-DRA (gene 3122); assay: BSK_CASM3C_HLADR: BioMAP Diversity Plus: CASM3C Assay for Human Leukocyte Antigen - DR isotype (HLADR) Biomarker Activity (AID 2283043); conditions: primary human coronary artery smooth muscle cells; actives raise or lower the signal;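 further: cell-surface HLA-DR protein level quantified by ELISA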
[3] = read-out: Macrophage colony-stimulating factor (MCSF), CSF1 (gene 1435); assay: BSK_CASM3C_MCSF: BioMAP Diversity Plus: CASM3C Assay for Macrophage colony-stimulating factor (MCSF) Biomarker Activity (AID 2283044); conditions: primary human coronary artery smooth muscle cells; actives raise or lower the signal;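 further: M-CSF protein amount quantified by ELISA after 24 h exposure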
[4] = read-out: Low-density lipoprotein receptor (LDLR), LDLR (gene 3949); assay: BSK_CASM3C_LDLR: BioMAP Diversity Plus: CASM3C Assay for Low-density lipoprotein receptor (LDLR) Biomarker Activity (AID 2283045); conditions: primary human coronary artery smooth muscle cells; actives raise or lower the signal;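 further: LDLR protein level on the cell surface quantified by ELISA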
[5] = read-out: Monocyte Chemoattractant Protein-1 (MCP1), CCL2 (gene 6347); assay: BSK_CASM3C_MCP1: BioMAP Diversity Plus: CASM3C Assay for Monocyte Chemoattractant Protein-1 (MCP1) Biomarker Activity (AID 2283046); conditions: primary human coronary artery smooth muscle cells; actives raise or lower the signal;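 further: MCP-1 level quantified by ELISA 24 h after dosing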
[6] = BSK_CASM3C_Proliferation: Cell Proliferation Assessment in the BioMAP Diversity Plus: CASM3C Assay (AID 2283047); conditions: primary human coronary artery smooth muscle cells;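 further: sulforhodamine B total protein stain as relative cell number at 560 nm; sub-confluent cells exposed 48 h before staining; fitted both ways against DMSO so gain or loss of cell number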
[7] = read-out: Monokine induced gamma interferon (MIG), CXCL9 (gene 4283); assay: BSK_CASM3C_MIG: BioMAP Diversity Plus: CASM3C Assay for Monokine induced gamma interferon (MIG) Biomarker Activity (AID 2283048); conditions: primary human coronary artery smooth muscle cells; actives raise or lower the signal;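 further: MIG protein level measured by ELISA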
[8] = read-out: serum amyloid A (SAA), SAA1 (gene 6288); assay: BSK_CASM3C_SAA: BioMAP Diversity Plus: CASM3C Assay for serum amyloid A (SAA) Biomarker Activity (AID 2283049); conditions: primary human coronary artery smooth muscle cells; actives raise or lower the signal;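 further: SAA protein level quantified by ELISA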
[9] = BSK_CASM3C_SRB: Viability Assessment in the BioMAP Diversity Plus: CASM3C Assay (AID 2283050); conditions: primary human coronary artery smooth muscle cells;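 further: total protein by SRB staining as cytotoxicity measure in parallel cultures; cells exposed to compound for 24 h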
[10] = read-out: Thrombomodulin, THBD (gene 7056); assay: BSK_CASM3C_Thrombomodulin: BioMAP Diversity Plus: CASM3C Assay for Thrombomodulin Biomarker Activity (AID 2283051); conditions: primary human coronary artery smooth muscle cells; actives raise or lower the signal;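 further: thrombomodulin protein level measured by ELISA 24 h after dosing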
[11] = read-out: Tissue Factor, F3 (gene 2152); assay: BSK_CASM3C_TissueFactor: BioMAP Diversity Plus: CASM3C Assay for Tissue Factor Biomarker Activity (AID 2283052); conditions: primary human coronary artery smooth muscle cells; actives raise or lower the signal;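 further: cell surface tissue factor protein level read by ELISA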
[12] = read-out: Urokinase-type plasminogen activator receptor (uPAR), PLAUR (gene 5329); assay: BSK_CASM3C_uPAR: BioMAP Diversity Plus: CASM3C Assay for Urokinase-type plasminogen activator receptor (uPAR) Biomarker Activity (AID 2283054); conditions: primary human coronary artery smooth muscle cells; actives raise or lower the signal;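 further: cell-surface uPAR protein level quantified by ELISA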
[13] = read-out: Vascular cell adhesion molecule 1 (VCAM1), VCAM1 (gene 7412); assay: BSK_CASM3C_VCAM1: BioMAP Diversity Plus: CASM3C Assay for Vascular cell adhesion molecule 1 (VCAM1) Biomarker Activity (AID 2283055); conditions: primary human coronary artery smooth muscle cells; actives raise or lower the signal;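 further: VCAM-1 protein level quantified by ELISA on the cells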
[14] = read-out: Collagen III, COL3A1 (gene 1281); assay: BSK_hDFCGF_CollagenIII: BioMAP Diversity Plus: hDFCGF Assay for Collagen III Biomarker Activity (AID 2283056); conditions: primary human foreskin fibroblasts; actives raise or lower the signal
In short: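 ELISA read-out of collagen III from human skin fibroblast cultures sampled 24 h post-dosing. Values were derived by bidirectional fitting relative to the DMSO vehicle control.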

[15] = read-out: Epidermal growth factor receptor (EGFR), EGFR (gene 1956); assay: BSK_hDFCGF_EGFR: BioMAP Diversity Plus: hDFCGF Assay for Epidermal growth factor receptor (EGFR) Biomarker Activity (AID 2283057); conditions: primary human foreskin fibroblasts; actives raise or lower the signal
In short: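 Cell-based multiplexed assay in primary human foreskin fibroblasts. EGFR is read by ELISA 24 h after treatment and compared with DMSO controls.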

[16] = read-out: Interleukin-8 (IL8), CXCL8 (gene 3576); assay: BSK_hDFCGF_IL8: BioMAP Diversity Plus: hDFCGF Assay for Interleukin-8 (IL8) Biomarker Activity (AID 2283058); conditions: primary human foreskin fibroblasts; actives raise or lower the signal
In short: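 Cells used are human skin primary fibroblasts. Chemical is added, cultures run 24 h, then IL-8 is quantified by ELISA, and gain or loss versus DMSO control is fitted in both directions.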

[17] = BSK_hDFCGF_Proliferation: Cell Proliferation Assessment in the BioMAP Diversity Plus: hDFCGF Assay (AID 2283059); conditions: primary human foreskin fibroblasts;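 further: curves fitted for both rise and fall of signal versus DMSO baseline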
In short: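 This proliferation readout used SRB total-protein staining of human foreskin fibroblasts […], normalized to DMSO with bidirectional curve fitting.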

[18] = read-out: Macrophage colony-stimulating factor (MCSF), CSF1 (gene 1435); assay: BSK_hDFCGF_MCSF: BioMAP Diversity Plus: hDFCGF Assay for Macrophage colony-stimulating factor (MCSF) Biomarker Activity (AID 2283060); conditions: primary human foreskin fibroblasts; actives raise or lower the signal
In short: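 Primary human foreskin fibroblasts dosed with chemical; 24 h later, M-CSF quantified by ELISA; curves fitted in both directions vs DMSO negative control.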

[19] = BSK_hDFCGF_SRB: Viability Assessment in the BioMAP Diversity Plus: hDFCGF Assay (AID 2283061); conditions: primary human foreskin fibroblasts;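 further: cells exposed to compound for 24 h before the read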
In short: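 Readout is SRB absorbance at 560 nm, reflecting total protein in parallel cultures of human foreskin fibroblasts harvested 24 h after chemical dosing. Activity was fitted bidirectionally relative to DMSO.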

Measured: AC50

c1cc(-c2ccncc2)ccn1
inactive: all assays above

COCCOCCOC
active: [14] 0.148 µM
inactive: all other assays above

FC(F)(F)C(F)(F)C(F)(F)C(F)(F)C(F)(F)C(F)(F)CCI
inactive: all assays above

CN1CCN(Cc2cc(-c3ccc4[nH]c(=O)oc4c3)co2)[C@@H](c2ccc(F)cc2)C1
active: [5] 736 nM | [6] 12.3 µM | [17] 17.6 µM | [18] 8.77 µM | [19] 17.6 µM
inactive: all other assays above

C[C@]12C=CC(=O)C=C1CC[C@@H]1[C@@H]2C(=O)C[C@@]2(C)[C@H]1CC[C@]2(O)C(=O)CO
active: [1] 184 nM | [3] 243 nM | [5] 242 nM | [8] 699 nM | [12] 239 nM
not listed: [9] | [19]
inactive: all other assays above

Cc1oc(-c2ccccc2)nc1CCOc1cccc2c1ccn2CCC(=O)O
inactive: all assays above

Cc1ccc(C)c(C)c1
inactive: all assays above

O=C(O)Cc1ccccc1Nc1c(Cl)cccc1Cl
active: [14] 20 µM | [17] 20 µM
inactive: all other assays above
